In PubChem BioAssay (NCATS) one finds Potency data, which are given here for ten compounds.

Structures are written as SMILES. Active and inactive are the calls of the source. No rule for the calls is given here.

Experiment [1] can be described thus: Immunotoxin (HA22) sensitization/mitigation study. Vehicle arm (PBS) (AID 1159510).
Experiment [2] can be described thus: Immunotoxin (SS1P) sensitization/mitigation study. Vehicle arm (DMEM) (AID 1159513).
Potency is read from the fitted curve at half-maximal effect.

Regarding `O=C(O)CCC1CCC(c2cc(F)ccc2F)(S(=O)(=O)c2ccc(Cl)cc2)CC1` (stereo not given), the Potency result in experiment [1] and in experiment [2] was “inactive” each time.

For the compound `COC(=O)Nc1ccc(-c2nc(N3CCOCC3)c3cnn(C4CCN(C(=O)OC)CC4)c3n2)cc1`, the Potency was 16.6 µM (active) in experiment [1] and 0.187 µM (active) in experiment [2].

As for `CCC1(O)CC2CN(CCc3c([nH]c4ccccc34)[C@@](C(=O)OC)(c3cc4c(cc3OC)N(C=O)[C@H]3[C@](O)(C(=O)OC)[C@H](OC(C)=O)[C@]5(CC)C=CCN6CC[C@]43[C@@H]65)C2)C1` (stereo not given in full), the Potency in experiment [1] was 0.0017 µM (active); in experiment [2] it was 0.0033 µM (active).

As for `O=C(OCC#CCSc1nnc(-c2ccc3ccccc3c2)o1)c1cc2ccccc2s1`, the Potency result in experiment [1] and in experiment [2] was “inactive” in each case.

On to `CC1(C)OC2=C(C(=O)c3ccccc3C2=O)[C@H](NCc2ccccc2)[C@H]1O`, for which the Potency in experiment [1] is 2.64 µM (active); in experiment [2] it was 13.2 µM (active).

`C[C@@H]1CCN(C(=O)CC#N)C[C@@H]1N(C)c1ncnc2[nH]ccc12`: the Potency entry in experiment [1] and in experiment [2] was “inactive” each time.

For `CC1(C)Cc2c(-c3ccccc3)c(-c3ccc(Cl)cc3)c(CC(=O)O)n2C1`, the results for the Potency in experiment [1] and in experiment [2] were 18.7 µM (active) and 16.6 µM (active), respectively.

As to `CC(=O)N(C)C1(c2ccccc2)CCN(CCC[C@]2(c3ccc(Cl)c(Cl)c3)CCCN(C(=O)c3ccccc3)C2)CC1`, the Potency is 13.2 µM (active) in experiment [1] and 18.7 µM (active) in experiment [2].

`CCCCCCCc1ccc(CCc2cccc(O)c2C(=O)O)cc1`: the Potency in experiment [1] was 23.5 µM (active); in experiment [2], 18.7 µM (active).

Take `COc1ccc(OC)c(-c2nnc3ccc(-c4ccc(OC)c(O[C@@H]5CCOC5)c4)nn23)c1`: the Potency in experiment [1] and in experiment [2] was 8.33 µM (active) in each case.
